Experimental data published in PubChem BioAssay AID1159580 (chemical genetic matrix, 2015).
In all, about 5,500 compounds went through this assay and about 2,000 (36%) were called active. Not shown: some 18% with an inconclusive outcome. Cut-off read from the data, not from the text of the source: active = normalized growth mostly below about 0.91 (no sharp cut-off); inconclusive = no clear call, values can overlap the other calls; inactive = mostly above about 0.92. The list shows a part of the results.

Experiment: chemical genetic growth profiling, strain panel (AID 1159580);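 note: tested at 20 µM; growth read once vehicle control cultures reached saturation at 30 °C; 1 = growth at the plate median or of vehicle wells; lower values mean less growth of the strain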
Conditions: S. cerevisiae deletion strains, growth OD

Measured: normalized growth

Cc1c(S(=O)(=O)c2ccc(Cl)cc2)csc1C(=O)NNc1cccc(Cl)c1
inactive: locus YAR019C, strain CDC15, active compounds read low 0.964 | locus YBL105C, strain PKC1, active compounds read low 0.958 | locus YBR135W, strain CKS1, active compounds read low 0.96 | locus YBR136W, strain MEC1, active compounds read low 0.962 | locus YBR160W, strain CDC28, active compounds read low 0.957 | locus YDL017W, strain CDC7, active compounds read low 0.967 | locus YDL028C, strain MPS1, active compounds read low 0.97 | locus YDL101C, strain DUN1, active compounds read low 0.978 | locus YDL108W, strain KIN28, active compounds read low 0.973 | locus YDL132W, strain cdc53, active compounds read low 0.954 | locus YDL214C, strain PRR2, active compounds read low 0.826 | locus YDR052C, strain DBF4, active compounds read low 0.953 | locus YDR054C, strain cdc34, active compounds read low 0.947 | locus YDR226W, strain ADK1, active compounds read low 0.959 | locus YDR477W, strain SNF1, active compounds read low 0.769 | locus YER133W, strain GLC7, active compounds read low 0.864 | locus YFL009W, strain cdc4, active compounds read low 0.962 | locus YFL029C, strain CAK1, active compounds read low 0.959 | locus YFR003C, strain YPI1, active compounds read low 0.967 | locus YFR028C, strain CDC14, active compounds read low 0.948 | locus YGR040W, strain KSS1, active compounds read low 0.811 | locus YGR052W, strain FMP48, active compounds read low 0.71 | locus YGR092W, strain DBF2, active compounds read low 0.783 | locus YHR030C, strain SLT2, active compounds read low 0.884 | locus YHR079C, strain IRE1, active compounds read low 1.01 | locus YHR082C, strain KSP1, active compounds read low 0.958 | locus YHR205W, strain SCH9, active compounds read low 0.907 | locus YIL147C, strain SLN1, active compounds read low 0.972 | locus YJL095W, strain BCK1, active compounds read low 0.679 | locus YJL128C, strain PBS2, active compounds read low 0.968 | locus YJL157C, strain FAR1, active compounds read low 0.886 | locus YJR016C, strain ILV3, active compounds read low 0.968 | locus YJR066W, strain TOR1 (second series), active compounds read low 0.684 | locus YJR066W, strain TOR1, active compounds read low 0.872 | locus YKL048C, strain ELM1, active compounds read low 0.947 | locus YKL067W, strain YNK1, active compounds read low 0.879 | locus YKL101W, strain HSL1, active compounds read low 0.948 | locus YKL193C, strain SDS22, active compounds read low 0.963 | locus YKL203C, strain TOR2, active compounds read low 0.954 | locus YLR133W, strain CKI1, active compounds read low 0.81 | locus YLR403W, strain SFP1, active compounds read low 0.877 | locus YML070W, strain DAK1, active compounds read low 0.823 | locus YMR001C, strain CDC5, active compounds read low 0.961 | locus YMR205C, strain PFK2 (second series), active compounds read low 0.91 | locus YMR277W, strain FCP1, active compounds read low 0.96 | locus YNL006W, strain LST8, active compounds read low 0.963 | locus YNL020C, strain ARK1, active compounds read low 0.941 | locus YNL161W, strain CBK1, active compounds read low 0.955 | locus YNL183C, strain NPR1, active compounds read low 0.911 | locus YNL207W, strain RIO2, active compounds read low 0.969 | locus YNL222W, strain SSU72, active compounds read low 0.961 | locus YNL307C, strain MCK1 (second series), active compounds read low 0.743 | locus YOL078W, strain AVO1, active compounds read low 0.965 | locus YOL136C, strain PFK27, active compounds read low 0.889 | locus YOR119C, strain RIO1, active compounds read low 0.905 | locus YOR231W, strain MKK1, active compounds read low 0.942 | locus YOR329C, strain SCD5, active compounds read low 0.969 | locus YPL031C, strain PHO85, active compounds read low 0.852 | locus YPL153C, strain RAD53, active compounds read low 0.857 | locus YPL204W, strain HRR25, active compounds read low 0.897 | locus YPL209C, strain IPL1, active compounds read low 0.955 | locus YPR025C, strain CCL1, active compounds read low 0.962 | locus YPR106W, strain ISR1, active compounds read low 0.971 | locus YPR111W, strain DBF20, active compounds read low 0.952 | strain NNK1, active compounds read low 0.966 | strain TSCII, active compounds read low 0.957
active: locus YER123W, strain YCK3, active compounds read low 0.574 | locus YFR019W, strain FAB1, active compounds read low 0.653 | locus YLR113W, strain HOG1, active compounds read low 0.675 | locus YPL256C, strain CLN2, active compounds read low 0.733
